The results in this text go back to ChEMBL document CHEMBL1201862, “PubChem BioAssay data set” (2004).

The structures appear in SMILES notation. In all, about 400,000 compounds went through this assay and about 2,100 (0.53%) were called active. About 14% were inconclusive and are not listed. No rule for the calls is given here. The sample as a whole holds a higher share of actives than the screen did.

The target of the test is Ataxin-2 (Homo sapiens) (UniProt Q99700). Briefly: qHTS for Inhibitors of ATXN expression. In kind it is functional.
Sequence of Ataxin-2 (Homo sapiens) (Q99700 whole entry): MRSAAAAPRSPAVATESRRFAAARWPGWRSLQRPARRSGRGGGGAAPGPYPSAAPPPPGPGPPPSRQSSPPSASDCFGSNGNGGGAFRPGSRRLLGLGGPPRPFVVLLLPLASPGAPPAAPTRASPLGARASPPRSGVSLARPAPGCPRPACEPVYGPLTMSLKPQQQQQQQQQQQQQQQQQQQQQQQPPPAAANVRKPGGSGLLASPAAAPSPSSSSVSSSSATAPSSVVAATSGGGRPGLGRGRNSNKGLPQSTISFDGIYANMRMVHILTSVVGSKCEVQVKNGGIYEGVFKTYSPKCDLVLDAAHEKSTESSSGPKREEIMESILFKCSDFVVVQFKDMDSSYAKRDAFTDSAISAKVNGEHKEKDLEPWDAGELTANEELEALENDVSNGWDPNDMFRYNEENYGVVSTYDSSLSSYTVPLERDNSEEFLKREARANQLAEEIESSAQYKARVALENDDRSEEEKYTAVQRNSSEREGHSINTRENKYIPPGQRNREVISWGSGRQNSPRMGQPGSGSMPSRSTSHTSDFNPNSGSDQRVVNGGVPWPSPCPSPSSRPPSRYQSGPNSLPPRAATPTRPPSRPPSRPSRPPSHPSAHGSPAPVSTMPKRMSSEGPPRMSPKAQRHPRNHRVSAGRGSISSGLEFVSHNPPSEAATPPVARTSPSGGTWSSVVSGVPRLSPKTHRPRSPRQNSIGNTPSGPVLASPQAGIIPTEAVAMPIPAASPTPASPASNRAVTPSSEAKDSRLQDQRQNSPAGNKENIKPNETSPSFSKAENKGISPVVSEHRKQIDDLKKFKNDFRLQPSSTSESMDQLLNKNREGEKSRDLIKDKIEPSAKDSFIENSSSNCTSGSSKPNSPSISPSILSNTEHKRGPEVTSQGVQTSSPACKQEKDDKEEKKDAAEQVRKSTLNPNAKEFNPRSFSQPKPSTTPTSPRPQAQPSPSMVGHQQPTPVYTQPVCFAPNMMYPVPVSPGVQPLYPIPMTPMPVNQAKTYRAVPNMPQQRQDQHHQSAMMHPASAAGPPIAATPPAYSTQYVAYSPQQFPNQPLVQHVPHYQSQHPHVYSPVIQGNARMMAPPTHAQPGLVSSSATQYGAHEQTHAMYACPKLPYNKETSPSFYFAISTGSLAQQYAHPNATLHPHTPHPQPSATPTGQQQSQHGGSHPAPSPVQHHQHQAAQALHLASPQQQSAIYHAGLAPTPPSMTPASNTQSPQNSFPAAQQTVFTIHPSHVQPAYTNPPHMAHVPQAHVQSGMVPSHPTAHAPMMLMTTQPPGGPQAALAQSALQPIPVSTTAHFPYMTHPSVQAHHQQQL
Turning to `NC(=O)c1sc2nc(-c3ccccc3)ccc2c1N`, the Potency entry was “inactive”.
The value for `CCn1ccnc1CN1CCc2c([nH]c3ccccc23)C1CC(C)C` (stereo not given) was “inactive”; that for `COc1ccc(-c2cc(C(=O)NC3=NCCS3)c3ccccc3n2)cc1OC` was “inactive”.
On to `O=C1Nc2ccc(S(=O)(=O)NCCCO)c3cccc1c23`, for which the Potency entry is “inactive”.
Consider `O=C(COC(=O)/C=C/c1ccc(Br)o1)NC1CCCCC1`, for which the Potency result is “inactive”.
As to `Cc1c2ccccc2nc2ccccc12`, the Potency result was “inactive”.
For `SC1=NCN(Cc2ccco2)CN1`, the Potency result was “inactive”.
The value for `COCCn1c(SCC(=O)NCc2ccc(OC)c(OC)c2)nc2ccccc21` was “inactive”; that for `Cc1cccc(C(=O)NCC(=O)OCC(=O)N2CCc3ccccc32)c1` was “inactive”; that for `CCc1nc2ccc(C(=O)Nc3cc(-c4ccccc4)ccc3OC)cn2c1N(CC)CCN(C)C` was 39.8 µM (active).
On to `Cc1cccc(COC[C@H](CC(C)C)N2CCN(C(=O)c3ccc(C(C)(C)C)cc3)CCC2=O)c1`, for which the Potency was 39.8 µM (active).
The value for `Clc1ccc(C(c2ccccc2)c2c[nH]c3ccccc23)s1` (stereo not given) was 31.6 µM (active); that for `CCCOc1ccc(-c2nn(-c3ccccc3)cc2/C=C2\SC(N)=NC2=O)cc1` was “inactive”; that for `O=C(c1ccc2nc(-c3ccccc3)c(-c3ccccc3)nc2c1)N1CCCCC1` was “inactive”.
For `O=C(Nc1ccc(-c2csc(Nc3cccc(C(F)(F)F)c3)n2)cc1)c1cccc(C(F)(F)F)c1`, the Potency was 20 µM (active).
For `COc1cccc(/C=N/n2nnnc2N)c1`, the Potency entry was “inactive”.
Take `CC(C)(C)c1cc(C(=O)NN)n(Cc2ccc(F)cc2)n1`: the Potency entry was “inactive”.
Consider `O=C(Cc1ccc(NC2=NC3CS(=O)(=O)CC3S2)cc1)N1CCN(c2ccc(F)cc2)CC1` (stereo not given), for which the Potency entry is “inactive”.
With `Cn1nc(C(=O)OCC(=O)Nc2ccccc2OC(F)F)c2ccccc2c1=O`, the Potency result was “inactive”.
For the compound `CC[C@@H]1C(c2cccc(Cl)c2)=NN(c2ccc(Br)cc2)[C@H]1C(=O)N1CCOC1=O`, the Potency result is “inactive”.
For the compound `CCN(c1ccc(OCC(=O)OCC(=O)Nc2ccc(F)c(F)c2F)cc1)S(=O)(=O)c1ccccc1`, the Potency result is “inactive”.
Turning to `COCCn1c(SCC(=O)NC2CCCCC2)nnc1-c1ccncc1`, the Potency result is “inactive”.
Consider `Cn1c2ccccc2c(=O)c2ccc(F)cc21`, for which the Potency entry is “inactive”.
For the compound `Cc1ccc(Cn2c(=O)c3c(ncn3C)n(C)c2=O)cc1`, the Potency entry is “inactive”.
As to `O=C1c2cccc3c(N4CCCCC4)ccc(c23)C(=O)N1c1ccc(O)cc1`, the Potency result was “inactive”.
Take `Cc1ccc(O)c(NC(=S)NC(=O)c2ccc(-c3ccc(Cl)cc3)o2)c1`: the Potency was 22.4 µM (active).
The value for `CCN(CC)c1ccc(-n2nc3cc(C)c(NC(=O)c4ccccc4F)cc3n2)cc1` was “inactive”.
Consider `Cc1c2c(n3c(nc4ccccc43)c1C#N)N(CCN(C)C)CC2`, for which the Potency result was “inactive”.
Turning to `COC(=O)c1c(N=C(S)NNC(=O)c2ccc(Cl)s2)sc(C(=O)N(C)C)c1C`, the Potency is 39.8 µM (active).
As for `CCCCN(C)CC(O)Cn1cc(/C=C/C(=O)c2ccc(OC)c(OC)c2)c2ccccc21` (stereo not given), the Potency entry is “inactive”.
In the case of `O=c1c(Br)c(Br)cnn1-c1ccccc1`, the Potency was 4.23 µM (active).
As for `CCOC(=O)C1=C(COc2ccccc2)NC(=O)NC1c1ccc2ccccc2c1` (stereo not given), the Potency is 35.5 µM (active).
Turning to `COc1ccc(CNC(=O)C(=O)NCC2OCCN2S(=O)(=O)c2cccs2)cc1` (stereo not given), the Potency result is “inactive”.
The value for `COc1cc(C2C=C(c3cccs3)Nc3ncnn32)cc(OC)c1OC` (stereo not given) was “inactive”; that for `COc1ccc(Cl)cc1NC(=O)CN(C)C1CCS(=O)(=O)C1` (stereo not given) was “inactive”; that for `CCOC(=O)c1cccc(Nc2nc(C(=O)OCC)nc3ccccc23)c1` was 39.8 µM (active).
On to `CC1(S(=O)(=O)O)CC(=O)c2ccccc2C1=O` (stereo not given), for which the Potency result was “inactive”.
`O=C(COC(=O)c1cccc([N+](=O)[O-])c1)NNC(=O)c1cccs1`: the Potency entry is “inactive”.
Turning to `Cc1ccc(/C=C2\SC(=S)N(CCC(=O)NNC(=O)c3ccncc3)C2=O)cc1`, the Potency entry is “inactive”.
The value for `COc1ccc(CCN(Cc2cc3cc(C)ccc3nc2O)C(C)=O)cc1OC` was “inactive”; that for `COc1ccc(-c2nc3c4ccccc4ccn3c2Cc2ccccc2)cc1OC` was 39.8 µM (active).
Consider `COCCCn1c(=N)c(C(=O)NCc2ccco2)cc2c(=O)n3cccc(C)c3nc21`, for which the Potency result is “inactive”.
Take `CC(=O)NS(=O)(=O)c1ccc(N2C(=O)CC(Sc3nccc(C)n3)C2=O)cc1` (stereo not given): the Potency result is “inactive”.
With `Cc1cccc(NC(=O)c2c(C)nn(-c3ccccc3)c2Cl)c1`, the Potency result was “inactive”.
In the case of `CC(C)=CCc1cc([C@@H]2COc3c(ccc4c3C=CC(C)(C)O4)C2)c(O)cc1O`, the Potency was 35.5 µM (active).
For `Cc1ccc(NC(=O)CSc2cccc3cccnc23)c(C)c1`, the Potency was 39.8 µM (active).
As for `COc1ccc2nc(S)cc(C)c2c1`, the Potency result was “inactive”.
Turning to `CC(C)c1ccc(NC(=O)Nc2nc(C(C)N)cs2)cc1` (stereo not given), the Potency was 35.5 µM (active).
In the case of `Oc1ccccc1/C=N/n1c(S)nnc1COc1ccccc1`, the Potency result was “inactive”.
In the case of `COc1ccccc1Cc1c(-c2ccc(OC)c(OC)c2)nc2c3ccccc3ccn12`, the Potency is 39.8 µM (active).
Turning to `CN1CCc2c(sc3c2C(=O)NC(c2ccc(-c4ccc(Cl)cc4)o2)N3)C1` (stereo not given), the Potency result was “inactive”.
As for `CCOC(=O)c1ccc(NC(=O)COc2ccccc2CNCCc2ccccc2)cc1`, the Potency was 29.9 µM (active).
As to `Cc1csc(SCC(=O)Nc2ccccc2[N+](=O)[O-])n1`, the Potency entry was “inactive”.
For the compound `CCN=C(S)N(CCc1c(C)[nH]c2ccc(C)cc12)Cc1cccnc1`, the Potency entry was “inactive”.
In the case of `CCCCCCCCN1C(=O)[C@H](CC(=O)NCc2cccs2)C[C@@]2(C(=O)OCC)CCCC=C12`, the Potency was 39.8 µM (active).
The value for `O=C(Oc1cccc2ccccc12)C1CC1` was “inactive”; that for `COCCN(CCOC)Cc1c(O)ccc2c1O/C(=C\c1ccco1)C2=O` was “inactive”; that for `Cc1ccc(C)c(OCC(O)CN2CCC(Cc3ccccc3)CC2)c1` (stereo not given) was 39.8 µM (active).
In the case of `O=C(Oc1ccc(C(=S)N2CCOCC2)cc1)c1cccc(Cl)c1` it was “inactive”; in that of `COc1ccccc1CNC(=O)c1cnn(-c2nccc(-c3cccs3)n2)c1C`, “inactive”; in that of `CC(C)OC(=O)CSc1nc(Cc2ccccc2)nc2ccccc12`, “inactive”.
As for `COc1ccc(-c2nc(CSCC(=O)N3CCN(c4cccc(C)c4)C(C)C3)c(C)o2)cc1OC` (stereo not given), the Potency is 18.9 µM (active).
As to `Cc1cc(/N=C/C=C2\N(C)c3ccccc3C2(C)C)n(CCC#N)n1`, the Potency was 31.6 µM (active).
On to `O=C(CC(=O)c1c(F)cccc1Cl)c1ccccc1O`, for which the Potency entry was “inactive”.
Take `Nc1nc(N)c2ncc(C(=O)CCc3ccccc3)nc2n1`: the Potency entry was “inactive”.
The value for `COc1cc(N2C(=O)C=CC2=O)ccc1N1C(=O)C=CC1=O` was 15 µM (active); that for `O=C(NNC(=O)c1cc2cc(Br)ccc2oc1=O)c1ccc(O)cc1O` was “inactive”; that for `COc1ccccc1N1CCN(S(=O)(=O)c2ccc(-n3cnnn3)cc2)CC1` was “inactive”.
In the case of `COc1ccc(CCNC(=O)c2coc(=O)c(Br)c2)cc1`, the Potency is 20 µM (active).
Turning to `O=C(CCc1ccccc1)NC(c1cccs1)c1cc(Cl)c2cccnc2c1O` (stereo not given), the Potency result was “inactive”.
Turning to `CCc1nnc(NC(=O)c2sc3nc4c(cc3c2N)CCCCCC4)s1`, the Potency entry was “inactive”.
As for `O=C(c1ccc(F)cc1)C1CCN(S(=O)(=O)c2ccccc2)CC1`, the Potency result is “inactive”.
Regarding `CCN(CC)CCn1c(=N)n(CC(=O)c2ccc(Br)s2)c2ccccc21`, the Potency entry was “inactive”.
On to `C=CCN(CC=C)CCOc1cccc(Oc2ccccc2)c1`, for which the Potency result was “inactive”.
For the compound `Cc1ccc(F)cc1NC(=O)N1CCCN(c2ccc(C(F)(F)F)cn2)CC1`, the Potency entry was “inactive”.
For `COc1ccc(C(=O)C2CCCN(C(=O)c3csc(SC)n3)C2)cc1F` (stereo not given), the Potency entry was “inactive”.
For the compound `O=C(/C=C/Sc1ccccc1)c1ccccc1`, the Potency was 15.8 µM (active).
In the case of `CCCN(CCC)CCNC(=O)CCC(=O)Nc1ccc2nc(N3CCOCC3)cc(C)c2c1` it was “inactive”.
Regarding `CCC1CCCCN1CCCNC(=O)c1[nH]c2ccccc2c1Sc1ccc(Cl)cc1` (stereo not given), the Potency was 39.8 µM (active).
With `Cc1ccc(/C(=N/Nc2nc3ccccc3s2)C2=C(O)c3ccccc3C2=O)cc1`, the Potency result was “inactive”.
The value for `Cc1cc(Nc2ccc(F)cc2)n2c(nc3ccccc32)c1C#N` was “inactive”; that for `Cc1ccc(C(=O)Sc2cccccc2=O)cc1` was 2.51 µM (active).
Consider `Cc1ccc2nc3c(cc(C(N)=S)c(=N)n3CCCOC(C)C)c(=O)n2c1`, for which the Potency result was “inactive”.
Take `CC(=O)c1sc(NC(=O)CN2C(=O)C3CCCCC3C2=O)nc1-c1ccccc1` (stereo not given): the Potency entry was “inactive”.
As for `COc1ccc(CN2C(=O)c3cccnc3C2=O)cc1S(=O)(=O)N1CCOc2ccccc21`, the Potency entry was “inactive”.
Take `CC[C@H](C)/C=C/C1=CC2=C(Cl)C(=O)[C@@]3(C)OC(=O)C(C(=O)[C@H](C)[C@@H](C)O)=C3C2=CO1`: the Potency was 11.9 µM (active).
Take `CCOC(=O)CS(=O)(=O)c1nc(-c2ccc(F)cc2)cc(C(F)(F)F)n1`: the Potency was 31.6 µM (active).
As for `C=CCNC(=O)/C(C#N)=C/c1c(N2CC(C)OC(C)C2)nc2ccccn2c1=O` (stereo not given), the Potency result was “inactive”.
In the case of `CN(CC(=O)Nc1cccc(Cl)c1)S(=O)(=O)c1ccc2[nH]c3c(c2c1)CCCC3`, the Potency was 39.8 µM (active).
Turning to `Cc1ccc2cccc(OCC(=O)Nc3ccc4c(c3)OCO4)c2n1`, the Potency result was “inactive”.
On to `O=C(Oc1c(-c2ccco2)oc2ccccc2c1=O)c1cccnc1`, for which the Potency entry is “inactive”.
As to `COCCn1c(=N)c(C(=O)NC(C)c2ccccc2)cc2c(=O)n3cc(C)ccc3nc21` (stereo not given), the Potency result was “inactive”.
Turning to `CCc1c(C2(O)CCCCC2)[nH]c2ccc(C(F)(F)F)cc12`, the Potency is 25.1 µM (active).
Regarding `CCOC(=O)c1sc2nc(-c3cccnc3)ccc2c1N`, the Potency entry was “inactive”.
For the compound `CCCCc1cc(-c2nnc(S)o2)c2ccccc2n1`, the Potency result is “inactive”.
Consider `CC1CC(=O)Nc2ccccc2N1C(=O)COc1ccccc1C(N)=O` (stereo not given), for which the Potency entry is “inactive”.
The value for `Nc1cccc2c1C(=O)N(Cc1nnc(-c3ccccc3Br)o1)C2=O` was “inactive”; that for `CC(C)c1ccc(C2=CC(c3cccc(Cl)c3)n3ncnc3N2)cc1` (stereo not given) was “inactive”; that for `Nc1c(Cl)cc(-c2nc3cc(C(=O)NCCO)ccc3c(O)c2O)cc1Cl` was “inactive”.
In the case of `COc1cccc2sc3cc(NCCCN4CCOCC4)ccc3c(=O)c12` it was “inactive”.
